A selection: hits, their analogues and other compounds. The true share with any hit is near 2%.
H9c2 TAG inh – inhibitors of triacylglycerol accumulation, primary screen, cell-based, uHTS, fluorescence, H9c2. H9c2 cells, Nile Red lipid (TAG) fluorescence; cells loaded with 200 µM oleic acid. hit rate 0.66% among 230,000. inhibition, % at 12.5 µM. AID 651582, 2012;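 active means pattern-corrected inhibition of lipid staining of at least 50% with the nuclear-stain viability signal not falling by more than 50%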
CHT allo act – CHT positive allosteric modulators, primary screen, cell-based, membrane potential dye, choline EC20 | CHT-expressing cells; stronger effect = higher value; LV-AA mutant CHT in HEK293 cells | hit rate 0.49% among 310,000 | B-score at 10 µM | High affinity choline transporter 1 (Homo sapiens), Q9GZV3;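 active means initial fluorescence not abnormally high and integrated response B-score, plate-corrected, over 3 SD above library mean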
Target sequence (Q9GZV3 whole entry, looked up): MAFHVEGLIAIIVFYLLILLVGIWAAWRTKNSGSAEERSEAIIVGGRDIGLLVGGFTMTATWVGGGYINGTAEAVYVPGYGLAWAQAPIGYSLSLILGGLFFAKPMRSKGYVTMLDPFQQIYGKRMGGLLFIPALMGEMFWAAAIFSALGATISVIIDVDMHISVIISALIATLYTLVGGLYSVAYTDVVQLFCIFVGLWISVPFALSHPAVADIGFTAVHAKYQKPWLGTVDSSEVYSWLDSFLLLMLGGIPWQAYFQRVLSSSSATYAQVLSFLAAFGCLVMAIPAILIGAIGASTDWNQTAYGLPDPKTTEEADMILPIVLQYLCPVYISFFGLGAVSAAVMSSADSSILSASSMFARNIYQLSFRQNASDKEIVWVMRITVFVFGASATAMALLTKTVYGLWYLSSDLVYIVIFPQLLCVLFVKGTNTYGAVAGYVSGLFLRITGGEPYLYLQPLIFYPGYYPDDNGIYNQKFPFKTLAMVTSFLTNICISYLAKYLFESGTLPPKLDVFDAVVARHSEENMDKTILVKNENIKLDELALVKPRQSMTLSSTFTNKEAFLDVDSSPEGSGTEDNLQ
Kir21 block – inhibitors of mouse Kir2.1 inward-rectifier potassium channel; Inward rectifier potassium channel 2 (Mus musculus), P35561; HEK293-Kir2.1, FluxOR thallium flux fluorescence; stronger effect = lower value; B-score at 10 µM; hit rate 0.85% among 310,000; AID 1672, 2009;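 active means fluorescence ratio B-score at or below minus 3 SD of library scores, with starting-brightness B-score within 2 SD, cut at about -4.2 in these data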;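 further: channel flux triggered by added potassium and thallium sulfate stimulus; B-score of peak minus minimum fluorescence over baseline after thallium stimulus; more negative B-score means stronger Kir2.1 block with less thallium influx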
CHT block – inhibitors of human choline transporter CHT. High affinity choline transporter 1 (Homo sapiens), Q9GZV3. CHT-expressing cells, membrane potential dye, choline response; stronger effect = lower value. B-score at 10 µM. hit rate 0.86% among 310,000;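 active means B-score over 3 SD under the library average, and starting fluorescence ratio not unusually high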;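 further: choline stimulus applied at its EC90 after an EC20 pre-addition; B-score computed on integrated fluorescence ratio after choline addition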
CHT inh conf – CHT inhibitors, confirmation, cell-based, membrane potential dye, duplicate; shares compounds with CHT block; CHT-expressing cells, choline membrane potential dye; LV-to-AA substituted CHT, HEK293 cells; CHT activity remaining % of control (stronger effect = lower value), % at 10 µM; hit rate 70% among 2,400; AID 493221, 2011;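 active means choline transporter activity left, mean of duplicates at 10 µM, below buffer-only control mean minus 3 SD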;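 further: depolarization triggered by choline at its EC90 following an EC20 pre-addition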
HEK293 MPD ctr – membrane potential effects in parental HEK293, counter-screen for CHT inhibitor project, cell-based, membrane potential dye. hit rate 4% among 2,400. choline response; active = decrease or increase beyond buffer ±3SD. membrane potential ratio readout (active if shifted either direction beyond buffer ±3SD; no single direction) at 10 µM. AID 493222, 2011. shares compounds with CHT block;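 further: parental cells lack the transporter so any hit is non-specific; ratio is peak minus trough fluorescence over baseline after EC90 choline challenge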
A number is an active result.

What do the screens show for `CC(=O)Nc1ccc(-c2csc(NNC(=O)c3ccc(C)cc3)n2)cc1`?
H9c2 TAG inh: inactive; CHT allo act: inactive; Kir21 block: inactive; CHT block: inactive

Results for c1ccc(N2CCN(c3nc(NCc4ccco4)c4ccccc4n3)CC2)cc1 ?
H9c2 TAG inh: inactive; CHT allo act: inactive; Kir21 block: inactive; CHT block: inactive

Results for CCn1c(COc2ccc(=O)n(-c3ccccc3)n2)nnc1SCc1ccc(OC)cc1 ?
H9c2 TAG inh: inactive; CHT allo act: inactive; Kir21 block: inactive; CHT block: -5.3; CHT inh conf: inactive; HEK293 MPD ctr: inactive

Results for O=C1NN(c2ccccc2)C(=O)/C1=C/c1coc2ccccc2c1=O ?
CHT allo act: inactive; Kir21 block: inactive; CHT block: -5.32; CHT inh conf: 31.4%; HEK293 MPD ctr: inactive

How did CCN(CC)CCNC(=O)c1ccc(N2CCCCC2)c(NS(=O)(=O)c2ccc(C)cc2)c1 do in these assays?
H9c2 TAG inh: inactive; CHT allo act: inactive; Kir21 block: inactive; CHT block: -5.59; CHT inh conf: 48.6%; HEK293 MPD ctr: 4.03

Results for COc1ccc(OCC(=O)NC(=S)Nc2ccccc2F)cc1 ?
CHT allo act: inactive; Kir21 block: inactive; CHT block: -5.2; CHT inh conf: 59%; HEK293 MPD ctr: inactive

What do the screens show for `CCCc1nnc(NC(=O)C(=O)NCCN(CC)CC)s1`?
H9c2 TAG inh: inactive; Kir21 block: inactive

What do the screens show for `CN(C)CCCN(C(=O)c1ccc(S(=O)(=O)N2CCOCC2)cc1)c1nc2ccc(F)cc2s1`?
H9c2 TAG inh: inactive; CHT allo act: inactive; Kir21 block: inactive; CHT block: inactive

What do the screens show for `CN(C)c1nnnn1Cc1ccccc1`?
H9c2 TAG inh: inactive; CHT allo act: inactive; Kir21 block: inactive; CHT block: inactive

Results for COc1ccc(C(=O)NNC(=S)NC(=O)c2ccc(Cl)cc2)cc1 ?
CHT allo act: inactive; Kir21 block: inactive; CHT block: inactive

What do the screens show for `CCc1c(C)nc2ncnn2c1N1CCN(S(=O)(=O)c2ccc(OC)cc2)CC1`?
H9c2 TAG inh: inactive; CHT allo act: inactive; Kir21 block: inactive; CHT block: -6.3; CHT inh conf: 50%; HEK293 MPD ctr: inactive

How did Cc1ccc(C)c(N2N=C(C(=O)OCc3nnc(-c4ccccc4Br)o3)CCC2=O)c1 do in these assays?
H9c2 TAG inh: inactive

How did Oc1ccc(CNc2ccccc2)c2cccnc12 do in these assays?
H9c2 TAG inh: inactive; CHT allo act: inactive; Kir21 block: inactive; CHT block: inactive

What do the screens show for `CCOC(=O)C1(Cc2ccc(OC)cc2)CCN(C(=O)c2cncs2)CC1`?
H9c2 TAG inh: inactive; CHT allo act: inactive; Kir21 block: inactive; CHT block: -7.1; CHT inh conf: inactive; HEK293 MPD ctr: inactive

How did Cc1ccc(Sc2ncccc2NC(=O)c2ccccc2Cl)cc1 do in these assays?
H9c2 TAG inh: inactive; CHT allo act: inactive; Kir21 block: inactive; CHT block: -5; CHT inh conf: inactive; HEK293 MPD ctr: inactive

Results for CCCCC(=O)NNC(=S)NC(=O)c1ccc(C)cc1 ?
H9c2 TAG inh: inactive; CHT allo act: inactive; Kir21 block: inactive; CHT block: -9.1; CHT inh conf: 30%; HEK293 MPD ctr: inactive

How did COc1ccc(OCCSc2nnnn2C2CCCCC2)cc1 do in these assays?
H9c2 TAG inh: inactive; CHT allo act: inactive; Kir21 block: inactive; CHT block: -11.5; CHT inh conf: inactive; HEK293 MPD ctr: inactive

How did COc1cc(OC)c(C(=O)OCC(=O)N2CCN(S(=O)(=O)c3ccc(C)cc3C)CC2)cc1OC do in these assays?
H9c2 TAG inh: inactive

How did c1ccc(-c2c(-c3ccccc3)n(Cc3ccco3)c3ncnc(NCCCn4ccnc4)c23)cc1 do in these assays?
H9c2 TAG inh: inactive; CHT allo act: inactive; Kir21 block: inactive; CHT block: inactive

How did CN1CCC(N(C)C(=S)NCCc2ccccc2)CC1 do in these assays?
H9c2 TAG inh: inactive; CHT allo act: inactive; Kir21 block: inactive; CHT block: -7.33; CHT inh conf: inactive; HEK293 MPD ctr: inactive

How did COc1ccccc1CCC(=O)OCC(=O)c1c(N)n(CC(C)C)c(=O)n(C)c1=O do in these assays?
H9c2 TAG inh: inactive; CHT allo act: inactive; Kir21 block: inactive; CHT block: -5.7; CHT inh conf: 43%; HEK293 MPD ctr: inactive

How did Cc1ccc(NC(=O)CN(C)C(=O)COC(=O)CNS(=O)(=O)c2ccc(Br)cc2Cl)cc1 do in these assays?
H9c2 TAG inh: inactive; CHT allo act: inactive; Kir21 block: inactive; CHT block: -6.3; CHT inh conf: 67%; HEK293 MPD ctr: inactive

What do the screens show for `O=C(NC1CCCCC1)C(c1ccc2ncccc2c1)N(Cc1ccc(F)cc1)C(=O)c1ccc2c(c1)OCCO2` (stereo unspecified)?
CHT allo act: inactive; Kir21 block: inactive; CHT block: -7.5; CHT inh conf: 65%; HEK293 MPD ctr: inactive

How did O=C1COc2ccc(C(=O)COC(=O)c3cc(S(=O)(=O)N4CCOCC4)ccc3F)cc2N1 do in these assays?
H9c2 TAG inh: inactive; CHT allo act: inactive; Kir21 block: inactive; CHT block: inactive

What do the screens show for `CN1CCN(c2ccc([N+](=O)[O-])cc2C(=O)N2CCOCC2)CC1`?
H9c2 TAG inh: inactive; CHT allo act: inactive; Kir21 block: inactive; CHT block: inactive

Results for COc1cc(C(=O)N[C@H](C(=O)Nc2nnc(C3CC3)s2)C(C)C)cc(OC)c1OC ?
H9c2 TAG inh: inactive; CHT allo act: inactive; Kir21 block: inactive; CHT block: inactive

How did CC(=O)Nc1ccc(Nc2cc(C)c3ccccc3n2)cc1 do in these assays?
CHT allo act: inactive; Kir21 block: inactive; CHT block: -6.45; CHT inh conf: 45.6%; HEK293 MPD ctr: inactive

How did Cc1cccc(NC(=O)CN(C)S(=O)(=O)c2ccc(-c3ccc(=O)[nH]n3)s2)c1C do in these assays?
CHT allo act: inactive; Kir21 block: inactive; CHT block: -6.3; CHT inh conf: inactive; HEK293 MPD ctr: inactive

How did O=C(CSCc1nc2ccccc2[nH]1)N1CCN(c2cccc(Cl)c2)CC1 do in these assays?
CHT allo act: inactive; Kir21 block: inactive; CHT block: inactive

What do the screens show for `Cc1ccccc1N1CCN(C2CCCN(C(=O)c3csc(C(C)C)n3)C2)CC1` (stereo unspecified)?
H9c2 TAG inh: inactive; CHT allo act: inactive; Kir21 block: inactive; CHT block: inactive

Results for CC(C)c1ccc(C2(C)NC(=O)N(C(C)C(=O)Nc3ccc(N4CCOCC4)cc3)C2=O)cc1 (stereo unspecified) ?
H9c2 TAG inh: inactive

What do the screens show for `CC(=O)NC(CC(=O)OCC(=O)c1c(N)n(C)c(=O)n(C)c1=O)c1ccccc1` (stereo unspecified)?
CHT allo act: inactive; Kir21 block: inactive; CHT block: inactive

Results for CC1(C)CC(=O)C=C(Nc2cccc(Cl)c2Cl)C1 ?
H9c2 TAG inh: inactive; CHT allo act: inactive; Kir21 block: inactive; CHT block: -5; CHT inh conf: 63%; HEK293 MPD ctr: inactive
